This passage reports outcome and AC50 results from PubChem BioAssay (EPA / NIEHS).

Read-out in test [1]: Thrombomodulin, THBD (gene 7056)
The test can be described thus: BSK_CASM3C_Thrombomodulin: BioMAP Diversity Plus: CASM3C Assay for Thrombomodulin Biomarker Activity (AID 2283051).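 Note: thrombomodulin protein level measured by ELISA 24 h after dosing.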 The following applies: primary human coronary artery smooth muscle cells; actives raise or lower the signal.

Read-out in test [2]: Tissue Factor, F3 (gene 2152)
The test can be described thus: BSK_CASM3C_TissueFactor: BioMAP Diversity Plus: CASM3C Assay for Tissue Factor Biomarker Activity (AID 2283052).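 Note: cell surface tissue factor protein level read by ELISA.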 The following applies: primary human coronary artery smooth muscle cells; actives raise or lower the signal.

Read-out in test [3]: Interferon-gamma inducible Protein 10 (IP10), CXCL10 (gene 3627)
The test is described as follows: BSK_hDFCGF_IP10: BioMAP Diversity Plus: hDFCGF Assay for Interferon-gamma inducible Protein 10 (IP10) Biomarker Activity (AID 2283053). The following applies: primary human foreskin fibroblasts; actives raise or lower the signal. In outline: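 Chemical-treated human skin fibroblasts (primary) were sampled at 24 h for IP-10 by ELISA. Both increases and decreases relative to DMSO were scored.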

Read-out in test [4]: Urokinase-type plasminogen activator receptor (uPAR), PLAUR (gene 5329)
The test is described as follows: BSK_CASM3C_uPAR: BioMAP Diversity Plus: CASM3C Assay for Urokinase-type plasminogen activator receptor (uPAR) Biomarker Activity (AID 2283054).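 Note: cell-surface uPAR protein level quantified by ELISA.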 To be noted: primary human coronary artery smooth muscle cells; actives raise or lower the signal.

Read-out in test [5]: Vascular cell adhesion molecule 1 (VCAM1), VCAM1 (gene 7412)
The test can be described thus: BSK_CASM3C_VCAM1: BioMAP Diversity Plus: CASM3C Assay for Vascular cell adhesion molecule 1 (VCAM1) Biomarker Activity (AID 2283055).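 Note: VCAM-1 protein level quantified by ELISA on the cells.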 The following applies: primary human coronary artery smooth muscle cells; actives raise or lower the signal.

Read-out in test [6]: Collagen III, COL3A1 (gene 1281)
The test can be described thus: BSK_hDFCGF_CollagenIII: BioMAP Diversity Plus: hDFCGF Assay for Collagen III Biomarker Activity (AID 2283056). To be noted: primary human foreskin fibroblasts; actives raise or lower the signal. In short, it runs like this:
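Human foreskin fibroblast primary cultures sampled 24 h after dosing; Collagen III quantified by ELISA. Signal fitted bidirectionally against DMSO baseline.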

Read-out in test [7]: Epidermal growth factor receptor (EGFR), EGFR (gene 1956)
The test can be described thus: BSK_hDFCGF_EGFR: BioMAP Diversity Plus: hDFCGF Assay for Epidermal growth factor receptor (EGFR) Biomarker Activity (AID 2283057). The following applies: primary human foreskin fibroblasts; actives raise or lower the signal. In outline: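 Cell-based multiplexed assay in primary human foreskin fibroblasts. EGFR is read by ELISA 24 h after treatment and compared with DMSO controls.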

Read-out in test [8]: Interleukin-8 (IL8), CXCL8 (gene 3576)
The test can be described thus: BSK_hDFCGF_IL8: BioMAP Diversity Plus: hDFCGF Assay for Interleukin-8 (IL8) Biomarker Activity (AID 2283058). To be noted: primary human foreskin fibroblasts; actives raise or lower the signal. In outline: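 Primary human foreskin fibroblasts (hDFCGF system) dosed with chemical; IL-8 measured by ELISA 24 hours later. Bidirectional curve fitting relative to DMSO baseline; cytotoxicity tracked in parallel cultures by SRB total protein staining.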

Test [9] in a line: BSK_hDFCGF_Proliferation: Cell Proliferation Assessment in the BioMAP Diversity Plus: hDFCGF Assay (AID 2283059).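 Note: curves fitted for both rise and fall of signal versus DMSO baseline.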 To be noted: primary human foreskin fibroblasts. In short, it runs like this:
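Total protein read at 560 nm after 0.1% SRB staining of TCA-fixed human skin fibroblasts, […]. Activity is fitted in both directions relative to DMSO as baseline.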

Read-out in test [10]: Macrophage colony-stimulating factor (MCSF), CSF1 (gene 1435)
The test can be described thus: BSK_hDFCGF_MCSF: BioMAP Diversity Plus: hDFCGF Assay for Macrophage colony-stimulating factor (MCSF) Biomarker Activity (AID 2283060). To be noted: primary human foreskin fibroblasts; actives raise or lower the signal. In short, it runs like this: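 Human foreskin fibroblast primary cultures; M-CSF measured by ELISA 24 hours after chemical dosing. Bidirectional fitting relative to DMSO, with overt cytotoxicity tracked by parallel SRB total-protein staining (0.1% SRB, 10% TCA fixation, 560 nm).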

The nature of test [11]: BSK_hDFCGF_SRB: Viability Assessment in the BioMAP Diversity Plus: hDFCGF Assay (AID 2283061).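 Note: cells exposed to compound for 24 h before the read.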 To be noted: primary human foreskin fibroblasts. In outline: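 Human foreskin fibroblasts in 96-well plates were treated 24 h. Total protein was measured by 0.1% SRB staining after 10% TCA fixation, read at 560 nm. Data were fitted bidirectionally against DMSO.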
Read-out in test [12]: TIMP metallopeptidase inhibitor 1 (TIMP1), TIMP1 (gene 7076)
The test can be described thus: BSK_hDFCGF_TIMP1: BioMAP Diversity Plus: hDFCGF Assay for TIMP metallopeptidase inhibitor 1 (TIMP1) Biomarker Activity (AID 2283062). The following applies: primary human foreskin fibroblasts; actives raise or lower the signal. In outline: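 Human foreskin fibroblast primary cultures dosed for 24 h; secreted/surface TIMP-1 quantified by ELISA. Bidirectional curve fitting against DMSO baseline; cytotoxicity tracked in parallel cultures by SRB total-protein staining.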

Read-out in test [13]: Monokine induced gamma interferon (MIG), CXCL9 (gene 4283)
The test is described as follows: BSK_hDFCGF_MIG: BioMAP Diversity Plus: hDFCGF Assay for Monokine induced gamma interferon (MIG) Biomarker Activity (AID 2283063). To be noted: primary human foreskin fibroblasts; actives raise or lower the signal. In outline:
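MIG/CXCL9 measured by ELISA 24 h after dosing primary human skin fibroblasts. Activity fitted in both directions against DMSO controls. Cytotoxicity was checked in parallel cultures by SRB staining read at 560 nm.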

Read-out in test [14]: Matrix Metallopeptidase 1 (MMP1), MMP1 (gene 4312)
The test is described as follows: BSK_hDFCGF_MMP1: BioMAP Diversity Plus: hDFCGF Assay for Matrix Metallopeptidase 1 (MMP1) Biomarker Activity (AID 2283064). To be noted: primary human foreskin fibroblasts; actives raise or lower the signal. In short, it runs like this:
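Human foreskin fibroblasts exposed to chemical for 24 h; MMP1 detected by ELISA, with DMSO as baseline for bidirectional fitting.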

Read-out in test [15]: Vascular cell adhesion molecule 1 (VCAM1), VCAM1 (gene 7412)
The test is described as follows: BSK_hDFCGF_VCAM1: BioMAP Diversity Plus: hDFCGF Assay for Vascular cell adhesion molecule 1 (VCAM1) Biomarker Activity (AID 2283065).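 For AC50: VCAM-1 protein level quantified by ELISA after 24 h chemical exposure.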 The following applies: primary human foreskin fibroblasts; actives raise or lower the signal. In short, it runs like this: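 Human foreskin fibroblast primary cells dosed with chemical, VCAM-1 measured by ELISA at 24 h. Bidirectional curve fitting relative to DMSO as negative control/baseline.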

Read-out in test [16]: Plasminogen activator inhibitor-1 (PAI1), SERPINE1 (gene 5054)
The test can be described thus: BSK_hDFCGF_PAI1: BioMAP Diversity Plus: hDFCGF Assay for Plasminogen activator inhibitor-1 (PAI1) Biomarker Activity (AID 2283066). The following applies: primary human foreskin fibroblasts; actives raise or lower the signal. In short, it runs like this: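 Human skin fibroblast cultures receive chemical for 24 h before PAI-1 is measured by ELISA; signal changes are fitted bidirectionally against DMSO-treated wells.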

Read-out in test [17]: Intercellular Adhesion Molecule 1 (ICAM1), ICAM1 (gene 3383)
The test is described as follows: BSK_KF3CT_ICAM1: BioMAP Diversity Plus: KF3CT Assay for Intercellular Adhesion Molecule 1 (ICAM1) Biomarker Activity (AID 2283067). To be noted: primary human keratinocytes with fibroblasts; actives raise or lower the signal. In outline:
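Human keratinocyte–foreskin fibroblast co-culture was treated for 24 h. Cell-surface ICAM-1 was quantified by ELISA, fitted bidirectionally relative to DMSO. Cytotoxicity was checked in parallel cultures by SRB total-protein staining.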

Read-out in test [18]: Interferon-gamma inducible Protein 10 (IP10), CXCL10 (gene 3627)
The test can be described thus: BSK_KF3CT_IP10: BioMAP Diversity Plus: KF3CT Assay for Interferon-gamma inducible Protein 10 (IP10) Biomarker Activity (AID 2283068). The following applies: primary human keratinocytes with fibroblasts; actives raise or lower the signal. In short, it runs like this: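 Human keratinocyte plus foreskin fibroblast primary co-culture exposed to test chemical for 24 h; IP-10 measured by ELISA. Concentration-response fitted bidirectionally against DMSO control as baseline.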

Test [19] in a line: BSK_KF3CT_SRB: Viability Assessment in the BioMAP Diversity Plus: KF3CT Assay (AID 2283069).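 Note: read 24 h after compound addition; fitted for both signal gain and loss against DMSO baseline.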 The following applies: primary human keratinocytes with fibroblasts. In short, it runs like this: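 Overt cytotoxicity is assessed as total protein by sulforhodamine B staining in parallel human skin co-cultures at 24 h after dosing. DMSO serves as negative control and baseline.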
Read-out in test [20]: Interleukin-1 alpha (IL1a), IL1A (gene 3552)
The test is described as follows: BSK_KF3CT_IL1a: BioMAP Diversity Plus: KF3CT Assay for Interleukin-1 alpha (IL1a) Biomarker Activity (AID 2283070). To be noted: primary human keratinocytes with fibroblasts; actives raise or lower the signal. In outline:
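Readout is IL-1a level by ELISA, compared bidirectionally with DMSO as baseline. Cells: human keratinocytes co-cultured with foreskin fibroblasts, harvested 24 h post-dose.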

Active and inactive are the calls of the source. Rule for the calls: active = hit-call score of the fitted dose curve at least 0.9, where 1 is the maximum; inactive = score below 0.9.

With `Cc1ccc(OP(=O)(Oc2ccc(C)cc2C)Oc2ccc(C)cc2C)c(C)c1`, the outcome in [1], in [2], in [3], in test [4], in test [5] and in test [6] was inactive. The result in test [8], in [12], in test [13], in test [15], in [17] and in test [18] was inactive. The result in test [19] and in test [20] was inactive. Besides, the half-maximal activity concentration (AC50) was 3.88 µM (active) in test [7]; 4.72 µM (active) in test [9]; 5.48 µM (active) in test [10]; 4.22 µM (active) in test [11]; 10.3 µM (active) in test [14]; 0.445 µM (active) in test [16].
In the case of `CCOC(=O)CC(=O)CCl`, the outcome in [1], in test [3], in [4], in [6], in test [7] and in [8] was inactive. Further, the outcome in test [11], in test [12], in [14], in test [16], in [17] and in [18] was inactive. Moreover, the outcome in test [19] was inactive. For the same compound, the AC50 in test [2] was 14 µM (active); in [5], 20 µM (active); in test [9] it was 19 µM (active); in test [10], 20 µM (active); in test [13], 20 µM (active); in [15] it was 20 µM (active). The AC50 in [20] was 6.58 µM (active).
With `Cc1cccc(OP(=O)(Oc2cccc(C)c2)Oc2cccc(C)c2)c1`, the result in test [1], in test [2], in [3], in [4], in test [5] and in [6] was inactive. Besides, the result in [7], in test [8], in test [9], in test [11], in test [12] and in test [13] was inactive. The outcome in test [14], in [15], in test [17], in [18], in test [19] and in test [20] was inactive. In addition, the AC50 was 4.78 µM (active) in test [10] and 0.0473 µM (active) in test [16].
For `COCC(=O)N(c1c(C)cccc1C)[C@H](C)C(=O)OC`, the outcome in test [1], in test [2], in test [3], in test [4], in [5] and in test [6] was inactive. Further, the result in test [7], in test [8], in test [9], in [10], in [11] and in test [12] was inactive. In addition, the outcome in test [13], in test [14], in [15], in test [16], in [17] and in test [18] was inactive. The outcome in test [19] and in [20] was inactive.
For `CCOP(=O)(OCC)OC(=CCl)c1ccc(Cl)cc1Cl`, the result in test [1], in test [7], in [8] and in [17] was inactive. In addition, the AC50 was 24.9 µM (active) in [2]; 36.4 µM (active) in test [3]; 30.2 µM (active) in test [4]; 33.8 µM (active) in test [5]; 25.6 µM (active) in test [6]; 37.4 µM (active) in test [9]. Moreover, the AC50 in test [10] is 31 µM (active); in test [11], 30.8 µM (active); in test [12], 30.1 µM (active); in [13], 30.7 µM (active); in test [14], 31.5 µM (active); in [15] it was 36.8 µM (active). The values for the AC50 in [16], in test [18] and in test [19] were 24.7 µM (active), 32.8 µM (active) and 35.2 µM (active), respectively.
For `NC(=O)CCl`, the result in [1], in test [2], in test [3], in test [4], in [5] and in [7] was inactive. Moreover, the outcome in test [8], in test [9], in [10], in [11], in test [12] and in [13] was inactive. The result in test [14], in [15], in test [16], in [17], in test [18] and in test [19] was inactive. In addition, the outcome in test [20] was inactive. In addition, the AC50 in test [6] is 9.58 µM (active).

In general, AC50 refers to the midpoint of the concentration-response curve, whichever way the signal moves.
